Source: PubChem BioAssay AID1259343 (VanderVen Lab, College of Veterinary Medicine, Cornell …, 2017)
About 2,900 (47%) of roughly 6,200 compounds were called active. Cut-off read from the data, not from the text of the source: active = inhibition above about 50%; inactive = the rest. So high a share suggests a set chosen from earlier hits. The list shows a part of the results.

test: Mycobacterium tuberculosis growth inhibition, primary screen (AID 1259343); details: inhibition: at 10 µM, active compounds read high; outcome: 10 uM

| Structure (SMILES) | inhibition |
| --- | --- |
| O=S(=O)(NCc1ncc(-c2ccccc2)o1)N1CCCCCC1 | 58.4% (active) |
| CC(C)n1nccc1-c1nnc(NC(=O)c2ccccc2)o1 | 100% (active) |
| CC(OC1CC(=O)CC2C(=O)c3ccccc3C(=O)C12)c1ccccc1 (stereo not given) | 94.3% (active) |
| O=C(c1cc(Br)c[nH]1)N1CCC(Nc2ccc(F)cc2)CC1 | 1.55% (inactive) |
| CCCCCCCCN=C1NC(=O)CS1 | 95.8% (active) |
| CC1CC(=O)NN1CC(=O)N1c2ccccc2OCC1c1ccccc1 (stereo not given) | 26.4% (inactive) |
| Cc1nc(-c2c[nH]c(C(=O)N(C)C3CCC(C)CC3)c2)cs1 (stereo not given) | 29.5% (inactive) |
| O=C(NCC1CCCC1)c1csc(Br)c1 | 95.4% (active) |
| Cc1ccc(C(O)c2ncc(-c3cccc(F)c3)[nH]2)cc1 (stereo not given) | 11.8% (inactive) |
| CCN(CC)c1ncnc2c1cnn2Cc1ccc(Cl)cc1 | 34.4% (inactive) |
| COc1ccc(Nc2ccc(Nc3ccc([N+](=O)[O-])cc3[N+](=O)[O-])cc2)cc1 | 94.7% (active) |
| CNc1snc(C)c1C(=O)NCc1ccc2c(c1)CCC2 | 39.8% (inactive) |
| O=S(=O)(Nc1ncnc2sc3c(c12)CCC3)c1cccs1 | 101% (active) |
| O=C(O)c1ccc(F)c(COc2ccc(F)cc2)c1 | 18.4% (inactive) |
| CN(C)c1c(Cl)cccc1NC(=O)NCc1ccoc1 | 40.8% (inactive) |
| CC(C)=CCN1N=C(c2ccccc2)C(O)O1 (stereo not given) | 86% (active) |
| O=S(=O)(/C=C/C=C/Sc1ccccc1)c1ccccc1 | 90.4% (active) |
| COc1ccc(NC(=O)c2ccc3c(c2)CCCC3)c(OC)c1 | 10.4% (inactive) |

| Structure (SMILES) | inhibition |
| --- | --- |
| CC1CCCC(NC(=O)c2cc3c(s2)CSC3)C1C (stereo not given) | 55.5% (active) |
| O=C(Cc1cc(-c2cc3ccccc3o2)on1)NCc1ccco1 | 91.1% (active) |
| CCOc1ccc(NC(=O)COC(=O)c2ccc(Cl)cc2O)cc1 | 94.7% (active) |
| O=C(C1CCC1)N1CCC(Cc2ccc(C(F)(F)F)cc2)CC1 | 83.6% (active) |
| O=Cc1ccc(-c2ccc(Cl)cc2Cl)[nH]1 | 91.2% (active) |
| O=S(=O)(NC1CCc2cc(F)ccc21)c1ccc2c(c1)CCC2 (stereo not given) | 10.6% (inactive) |
| COc1ccc(Nc2nc3cc(Cl)ccc3o2)cc1Cl | 21.2% (inactive) |
| O=C(Nc1ccc(Oc2cccnc2)cc1)C1CCN(C/C=C/c2ccccc2)CC1 | 28.8% (inactive) |
| N#Cc1ccc(NC(=O)NC2CC2c2c(F)cccc2F)cc1 (stereo not given) | 51.6% (active) |
| Cc1c(CCCl)c(Cl)n2c(nc3ccccc32)c1C#N | 56.3% (active) |
| Cc1ccnc(N2CCN(c3ncnc4scc(-c5ccc(F)cc5)c34)CC2)c1 | 3.93% (inactive) |
| O=C(O)C1Nc2ccc3ccccc3c2C2C=CCC12 (stereo not given) | 16.2% (inactive) |
| Cc1nc(C(F)(F)F)ccc1C(=O)NC1CC2CC1C1CCCC21 (stereo not given) | 32.9% (inactive) |
| CCc1ccc(NC(=O)N2CCN(c3nc(-c4ccc(Cl)cc4)nc(C)c3C)CC2)cc1 | 28.1% (inactive) |
| N#CC(C#N)=NNc1ccccc1 | -41.6% (inactive) |
| CN=c1scc(-c2cccc(Br)c2)n1N=Cc1ccccc1F | -6.53% (inactive) |
| O=C1c2ccccc2C(=O)C1c1ccnc2ccccc12 | -13.4% (inactive) |
